# From PubChem BioAssay
# Several values for one entry are separate records, joined by “and”; a condition that tells them apart may be missing. Equal entries are not always repeated. Records with an inconclusive call do not appear. Activity calls are given as the source filed them. Unless noted, no stated cut-off is given here; in the data, active means inhibition above about 80%; inactive means the rest.
# Experiments:
# [1] = viability loss in pontine glioma line – cell-based, SU-DIPG-XVII, MIPE5.0, CellTiter-Glo, qHTS, dose response (AID 1347060; cut-off not given, nearly all actives have AC50 up to about 26 µM); conditions: CellTiter-Glo ATP luminescence
# [2] = viability loss in pontine glioma line – cell-based, SU-DIPG-XIII, MIPE4.0, CellTiter-Glo, qHTS, dose response (AID 1347061; cut-off not given, nearly all actives have AC50 up to about 37 µM;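 further: cells exposed to compound for 48 hours before readout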); conditions: CellTiter-Glo ATP luminescence
# [3] = viability loss in pontine glioma line – cell-based, JHH-DIPG-1, MIPE4.0, CellTiter-Glo, qHTS, dose response (AID 1347062; cut-off not given, nearly all actives have AC50 up to about 27 µM); conditions: JHH-DIPG-1 viability, CellTiter-Glo ATP luminescence
# [4] = viability loss in pontine glioma line – cell-based, SU-DIPG-IV, MIPE4.0, CellTiter-Glo, qHTS, dose response (AID 1347063; cut-off not given, nearly all actives have AC50 up to about 30 µM;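 further: compound exposure lasted 48 hours before the viability readout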); conditions: CellTiter-Glo ATP luminescence
# [5] = growth inhibition of DIPG cells – cell-based, MIPE4.0 library, CellTiter-Glo luminescence, qHTS (AID 1347066; cut-off not given, nearly all actives have AC50 up to about 30 µM;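 further: cells exposed to compound for 48 hours before readout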); conditions: SU-DIPG-VI viability, CellTiter-Glo ATP luminescence
# [6] = JHH-DIPG-1 glioma cell viability, MIPE5.0 library, CellTiter-Glo luminescence, qHTS (AID 1347067; cut-off not given, nearly all actives have AC50 up to about 26 µM;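 further: cells exposed to compound for 48 hours before readout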); conditions: JHH-DIPG-1 glioma viability, CellTiter-Glo ATP luminescence
# [7] = growth inhibition of DIPG cells – cell-based, MIPE5.0 library, qHTS (AID 1347068; cut-off not given, nearly all actives have IC50 up to about 30 µM); conditions: SU-DIPG-XXV viability
# [8] = growth inhibition, single agent or in combination, cell-based, chromothripsis tumors, cisplatin or BGB combos (AID 1671449); conditions: LFS_MB_P medulloblastoma cells;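 further: cells exposed for 96 hours; 0% = vehicle DMSO and 100% = killing by high DMSO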
# [9] = growth inhibition, single agent and combos, cell-based, chromothripsis tumors, cisplatin or BGB combos (AID 1671450); conditions: HDN33 neuroblastoma cells, stronger effect = higher value;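 further: cells exposed to compound for four days; 0% = vehicle DMSO and 100% = cell killing by high DMSO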
# [10] = growth inhibition, single agents and combos, HTB85, cell-based, BGB or cisplatin IC20 combos, synergistic combos for chromothripsis tumors (AID 1671453); conditions: HTB85 osteosarcoma cells, drug combinations, stronger effect = higher value;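 further: cells exposed for 96 hours before readout; 0% = vehicle DMSO and 100% = high DMSO killing control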
# [11] = growth inhibition, MDA-MB-436, cell-based, BGB or cisplatin combos, synergistic combos for chromothripsis tumors (AID 1671458; call rule not given here;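 further: cells exposed for 96 hours; 0% = vehicle DMSO and 100% = killing by high DMSO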); conditions: MDA-MB-436 breast carcinoma growth inhibition, drug combinations, stronger effect = higher value
# [12] = BT084 cell growth, single and combined drugs, ICGC_MB145, cisplatin and BGB IC40 combos (AID 1671461); conditions: BT084 medulloblastoma cells, drug combinations, stronger effect = higher value;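 further: cells exposed to drugs for 96 hours; 0% = vehicle DMSO and 100% = high DMSO full killing control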
# [13] = RCMB18 cell growth, single agent and combined, cisplatin and BGB IC40 combos (AID 1671462); conditions: RCMB18 medulloblastoma cells, stronger effect = higher value;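 further: cells exposed to compound for four days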
# [14] = CRL1545 cell growth, single agent and combined, cisplatin and BGB IC20 combos (AID 1671464); conditions: CRL1545 osteosarcoma cells, stronger effect = higher value;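 further: cells exposed to compound for 96 hours before readout; 0% = vehicle DMSO and 100% = high DMSO killing control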
# [15] = compounds altering circadian rhythm period length – cell-based, LOPAC library, luminescence reporter (AID 2774; call rule not given here;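 further: values are relative to mean of DMSO wells on each plate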); conditions: circadian reporter cells, at 7 µM, actives lie on both sides
# [16] = tested on: Hepatitis C virus NS3 helicase; assay: blockers of NS3h binding to ssDNA – biochemical, fluorescence polarization, LOPAC1280 library, primary screen (AID 687035; in the data active means inhibition above about 37%); conditions: Purified HCV NS3 helicase, Cy5-dT15 ssDNA binding fluorescence polarization; stronger effect = higher value; concentration not given here
# [17] = compounds altering Cy5-DNA-NS3h complex signal – biochemical, LOPAC1280, artefact control for HCV NS3 helicase inhibitor project (AID 687037; call rule not given here); conditions: Cy5-DNA-NS3h complex fluorescence interference counterscreen
# [18] = blockers of cellular phospholipid synthesis – cell-based, LOPAC library, screen 4, primary screen (AID 1347384; call rule not given here); conditions: animal cells, phospholipid biosynthesis inhibition screen; at 10 µM
# [19] = at 0.5 µM, stronger effect = higher value
# [20] = measured here: combination with BGB IC20, at 0.005 µM
# [21] = measured here: combination with BGB IC40, at 0.005 µM
# [22] = measured here: combination with BGB IC40, at 0.05 µM
# [23] = measured here: combination with cisplatin, at 0.5 µM, stronger effect = higher value
# [24] = measured here: combination with cisplatin, at 5 µM, stronger effect = higher value
# [25] = measured here: with BGB IC20 combination, at 0.5 µM
# [26] = measured here: with cisplatin IC20 combination, at 0.5 µM
# [27] = measured here: with BGB IC20, at 0.5 µM
# [28] = measured here: with BGB IC20, at 5 µM
# [29] = measured here: with cisplatin IC20, at 0.5 µM
# [30] = measured here: with cisplatin IC20, at 5 µM
# [31] = measured here: BGB combination, at 0.5 µM
# [32] = measured here: BGB combination, at 5 µM
# [33] = measured here: cisplatin combination, at 0.5 µM
# [34] = measured here: cisplatin combination, at 5 µM
# [35] = cisplatin combination, at 0.5 µM
# [36] = measured here: BGB IC40 combination 0.05 uM, at 0.05 µM
# [37] = measured here: BGB IC40 combination, at 0.05 µM
# [38] = measured here: combination with cisplatin, at 0.5 µM
structure (smiles),measurement,setting,value
COc1c(N2CCNC(C)C2)c(F)cc2c(=O)c(C(=O)O)cn(C3CC3)c12 (stereo unspecified),outcome,[1],inactive
same,outcome,[2],inactive
same,outcome,[3],inactive
same,outcome,[4],inactive
same,outcome,[5],inactive
same,outcome,[6],inactive
same,outcome,[7],inactive
same,inhibition,[8]; [19],-20.5% (inactive) and -4.2% (inactive)
same,inhibition,[8]; [20],17.2% and 22.3%
same,inhibition,[8]; [21],3.24% and -1.74%
same,inhibition,[8]; [22],-33% and 5.75%
same,inhibition,[8]; [23],-33.3% and -6.41%
same,inhibition,[8]; [24],-5.09% and 4.8%
same,inhibition,"[9]; BGB combo, at 5 µM",-39.9% and 9.99%
same,inhibition,[9]; at 0.5 µM,-22% (inactive) and 8.9% (inactive)
same,inhibition,"[9]; cisplatin combo, at 5 µM",-25.7% and 17.8%
same,inhibition,[9]; [25],-19.2% and 9.8%
same,inhibition,[9]; [26],-37.3% and 8.47%
same,inhibition,"[9]; single agent, at 5 µM",-2.12% and 5.9%
same,inhibition,[10]; at 0.5 µM,-28.9% (inactive) and -4.45% (inactive)
same,inhibition,[10]; [27],-22.5% and -1.96%
same,inhibition,[10]; [28],-17.3% and -16.7%
same,inhibition,[10]; [29],-35.1% and -12%
same,inhibition,[10]; [30],-18.3% and -5.81%
same,inhibition,"[10]; single agent, at 5 µM",17.7% and -9.93%
same,inhibition,[11]; at 0.5 µM,-1.19% (inactive) and -2.62% (inactive)
same,inhibition,[11]; [31],3.75% and -2.36%
same,inhibition,[11]; [32],-2.62% and -0.158%
same,inhibition,[11]; [33],-6.86% and -4.47%
same,inhibition,[11]; [34],-18.4% and -9.12%
same,inhibition,[12]; at 0.5 µM,11.1% (inactive) and -2.29% (inactive)
same,inhibition,[12]; [35],-21.4% and -4.21%
same,inhibition,"[12]; cisplatin combination, at 5 µM",-1.24% and -0.514%
same,inhibition,[12]; [36],19.1% and 4.51%
same,inhibition,"[12]; single agent, at 5 µM",-3.66% and 0.545%
same,inhibition,[13]; at 0.5 µM,0.35% (inactive) and 3.27% (inactive)
same,inhibition,"[13]; cisplatin combo, at 5 µM",-46.2% and 7.98%
same,inhibition,[13]; [37],-11.6% and -8.34%
same,inhibition,[13]; [38],-15.6% and 6.4%
same,inhibition,"[13]; single agent, at 5 µM",4.79% and -5.12%
same,inhibition,[14]; at 0.5 µM,-17.5% (inactive) and -1.12% (inactive)
same,inhibition,[14]; [25],-19.9% and -23.9%
same,inhibition,[14]; [26],-18.3% and 8.22%
same,inhibition,"[14]; single agent, at 0.05 µM",-13.6% and 2.79%
same,inhibition,"[14]; single agent, at 5 µM",-53.5% and 15.1%
COCCOC(=O)C1=C(C)NC(C)=C(C(=O)OC(C)C)C1c1cccc([N+](=O)[O-])c1 (stereo unspecified),period change,[15],0.19 h (inactive)
same,inhibition,[16],-4% (inactive)
same,fluorescence ratio (interference),[17],0.9 (inactive)
same,outcome,[18],inactive
CC(COc1ccccc1)N(CCCl)Cc1ccccc1 (stereo unspecified),period change,[15],0.03 h (inactive)
same,inhibition,[16],-1% (inactive)
same,fluorescence ratio (interference),[17],1 (inactive)
same,outcome,[1],inactive
same,outcome,[2],inactive
same,outcome,[3],inactive
same,outcome,[5],inactive
same,outcome,[6],inactive
same,outcome,[7],inactive
CCn1cc(C(=O)O)c(=O)c2cc(F)c(N3CCN(C)CC3)cc21,outcome,[1],inactive
same,outcome,[3],inactive
same,outcome,[4],inactive
same,outcome,[5],inactive
same,outcome,[7],inactive
same,inhibition,[8]; [19],-3.22% (inactive) and -29% (inactive)
same,inhibition,[8]; [20],13.2% and 24%
same,inhibition,[8]; [21],-32.6% and 8.85%
same,inhibition,[8]; [22],12.2% and 6.61%
same,inhibition,[8]; [23],-21.7% and -50.8%
same,inhibition,[8]; [24],-2.03% and -14%
same,inhibition,"[9]; BGB combo, at 5 µM",-18.6% and 9.99%
same,inhibition,[9]; at 0.5 µM,-25.3% (inactive) and 3.48% (inactive)
same,inhibition,"[9]; cisplatin combo, at 5 µM",-42% and 24.3%
same,inhibition,[9]; [25],-16.6% and 0.157%
same,inhibition,[9]; [26],-28.5% and 3.55%
same,inhibition,"[9]; single agent, at 5 µM",-19.9% and 6.42%
same,inhibition,[10]; at 0.5 µM,-24.6% (inactive) and 0.8% (inactive)
same,inhibition,[10]; [27],-39.2% and 13.3%
same,inhibition,[10]; [28],-22.1% and 10.1%
same,inhibition,[10]; [29],-19.7% and -20.6%
same,inhibition,[10]; [30],-28.4% and -20.4%
same,inhibition,"[10]; single agent, at 5 µM",-27.1% and 2.1%
same,inhibition,[11]; at 0.5 µM,-8.42% (inactive) and -1.21% (inactive)
same,inhibition,[11]; [31],-5.87% and 9.12%
same,inhibition,[11]; [32],-7.49% and 1.82%
same,inhibition,[11]; [33],-16.3% and -4.65%
same,inhibition,[11]; [34],-9.37% and -6.1%
same,inhibition,[12]; at 0.5 µM,-1.86% (inactive) and 3.84% (inactive)
same,inhibition,[12]; [35],-11.9% and -2.51%
same,inhibition,"[12]; cisplatin combination, at 5 µM",-69% and 6.95%
same,inhibition,[12]; [36],-0.823% and 30.3%
same,inhibition,"[12]; single agent, at 5 µM",-6.24% and -12.7%
same,inhibition,[13]; at 0.5 µM,-15.3% (inactive) and 13.4% (inactive)
same,inhibition,"[13]; cisplatin combo, at 5 µM",-13.1% and 21.2%
same,inhibition,[13]; [37],11.2% and 6.78%
same,inhibition,[13]; [38],-34.9% and 34.7%
same,inhibition,"[13]; single agent, at 5 µM",-30.4% and 4.8%
same,inhibition,[14]; at 0.5 µM,-40.9% (inactive) and -9.39% (inactive)
same,inhibition,[14]; [25],-21.3% and -8%
same,inhibition,[14]; [26],-50.7% and -12.6%
same,inhibition,"[14]; single agent, at 0.05 µM",3.45% and -1.09%
same,inhibition,"[14]; single agent, at 5 µM",-27.1% and 1.32%
